Source: PubChem BioAssay
A selection follows.
aSyn 5UTR act: Activators via SNCA 5'UTR binding, MLPCN; 300,000 tested, 7.1% active; AID 1814; activity score, % (tested at 7.5 µM), hits read low; alpha-synuclein 5'UTR reporter, activators screen; in the data active means activity score below about -60%
Starred values were filed as active, the others as inactive.

SMILES	aSyn 5UTR act
Nn1c(-c2ccccn2)nnc1-c1ccccn1	-96*
Cc1ccc2nc(-c3ccc(N4C(=NC(=O)CCC(=O)O)SC5CS(=O)(=O)CC54)cc3)sc2c1 (stereo not drawn)	-92*
COc1ccc(Cn2c(C3CC3)nc3ccc(NC(C)=O)cc3c2=O)cc1	-121*
COc1ccc(/C(=N/Nc2ncnc3ccccc23)C(=O)O)cc1	-79*
CC(C)CCNCC(O)CON=C1c2ccccc2-c2ccccc21 (stereo not drawn)	86
Cc1ccc(OCC(=O)Nc2cccc(O)c2)cc1C	-172*
COc1cc2c(OC(C)=O)c3c(c(-c4ccc5c(c4)OCO5)c2cc1OC)C(=O)OC3	113
CCOc1ccc2nc(SCc3ccccc3C#N)sc2c1	-220*
COc1ccc2c(c1)C(=O)c1ccccc1CO2	-242*
Cc1nc(C)c(-c2csc(Nc3cccc(O)c3)n2)s1	-156*
CC(C)N(C(C)C)S(=O)(=O)c1ccc(N2CCc3ccccc3C2)nc1	-150*
Cc1ccccc1C(=O)Nc1nnc(S(=O)(=O)N(C)Cc2ccco2)s1	-72*
O=C(Nc1ccccn1)c1onc2c1CCCC2	96
CSc1cccc(NC(=O)/C=C/c2ccc(Cl)cc2)c1	-160*
O=C(Nc1ccccc1O)c1ccc(Cl)cc1	-255*
COc1cc2c(cc1NC(=O)COC(=O)C(CCSC)NC(=O)c1ccccc1Cl)oc1ccccc12 (stereo not drawn)	-136*
c1ccc(OCCOc2ccccc2-c2nnco2)cc1	-64*
C/C(=N\Nc1cc(C)nc(-c2ccccc2O)n1)c1ccccc1	-65*
c1ccc(COc2ccc(OCCCn3cncn3)cc2)cc1	-102*
CCN(CC)c1ccc(/C=C2\SC(N)=NC2=O)cc1	-114*
O=C(COc1ccc2ccccc2c1)NC1CC1	-128*
C/C(=N\NC(=O)c1nnn(-c2nonc2N)c1CN1CCc2ccccc21)c1ccccc1O	75
CCOc1ccc2oc(C(=O)Nc3ccc(N4CCOCC4)cc3)c(C)c2c1	-69*
COc1ccc(Cc2nc3ccc(C(=O)NCCSC)cc3o2)cc1	-98*
Cc1cc(N2CCOCC2)nc2ccc(NC(=O)CCC(=O)N3CCN(c4ccccc4)CC3)cc12	-87*
SMILES	aSyn 5UTR act
COc1cccc([C@@H]2Oc3ccc(OC)cc3C(=O)[C@H]2O)c1	-138*
Cc1ccc(S(=O)(=O)Nc2cccc(-c3ccc(N4CCCCCC4)nn3)c2)cc1	-125*
CS(=O)(=O)c1ccccc1-c1nc(-c2ccc(C(F)(F)F)cc2)no1	-62*
Cc1cc(C)c2c(N)c(C(=O)N/N=C/c3cccnc3)sc2n1	-128*
CCOc1cccc(-c2c(C(=O)N/N=C(\C)c3ccccn3)nnn2-c2nonc2N)c1	90
CCOC(=O)Cn1cnc(-c2ccc([N+](=O)[O-])cc2)c1	-77*
O=C(/C=C/Nc1cccc(O)c1)c1ccccc1	-180*
O=C(CSc1nc2ccccc2[nH]1)c1ccccc1F	-162*
CCOc1ccc(N2C(=O)c3ccccc3C2O)cc1 (stereo not drawn)	-96*
Clc1cccc(OCc2nnc(-c3ccccc3Br)o2)c1	-68*
COC(=O)c1ccc(C2OCC(C)(C)CO2)cc1	-135*
O=C(O)c1ccc(COc2ccc(CO)cc2Cl)cc1	-92*
Oc1ccc(Cl)cc1C1=NNC(c2ccc(Cl)cc2)C1 (stereo not drawn)	-90*
OCCOCCNc1ncnc2c1cnn2-c1ccccc1	-137*
O=C(N/N=C/c1ccc(Cl)c([N+](=O)[O-])c1)c1cnccn1	-72*
O=C(Nc1cccc2cccnc12)c1ccc2c(c1)OCCO2	-178*
CCOC(=O)C1CCN(S(=O)(=O)c2c(Cl)ccc3nonc23)CC1	-309*
COc1ccc2nc3ccccc3nc2c1	-123*
COc1ccc(/C=C2\SC(=S)N(CCCC(=O)Nc3ccc(O)cc3)C2=O)cc1	78
COc1cc(/C=N/OCC(=O)NC2CCCCC2)ccc1OCc1ccccc1	-97*
O=C(N/N=C/C(Cl)=C/c1ccccc1)c1cnccn1	-102*
O=C(Nc1ccc(Cl)c(Cl)c1)Nc1ccccn1	-178*
CCN=C1NN=C(c2ccc(C)cc2)CS1	-128*
COC1=C(Nc2ccc(C)cc2)C(=O)c2ccccc2C1=O	-156*
COc1ccc(/C=N/Nc2ncccc2[N+](=O)[O-])c(OC)c1	-122*
SMILES	aSyn 5UTR act
Cc1ccc(-c2nc(C=Nc3ccc(O)cc3)c(O)o2)cc1	-95*
Cc1ccc(-c2ccc3c(c2)S(=O)(=O)c2ccccc2C3=O)cc1	-156*
COc1ccccc1-c1ccc(NC2CCCC2)nn1	-120*
S=C(NCC1CCCO1)Nc1ccc(Cl)cc1 (stereo not drawn)	-72*
Oc1ccccc1/C=N/Nc1nccnc1Cl	88
CC1CCN(c2oc(-c3ccccc3Cl)nc2C#N)CC1	-144*
Cc1cc(C)nc(Nc2n[nH]c(-c3cccc4ccccc34)n2)n1	-88*
Cc1nc2oc3ccc(Cl)cc3c(=O)c2cc1C(=O)O	-62*
Cn1c(O)c(N=NC(=S)Nc2ccccc2F)c2cc(S(=O)(=O)N3CCOCC3)ccc21	95
CCCCOC(=O)Nc1ccc(C(=O)OC)cc1	-110*
Nc1c(C(=O)c2ccc(Cl)cc2)sc2nc3c(cc12)CCC3	-108*
Cc1cc(C)c(C(=O)CN2C(=O)NC3(CCCCCC3)C2=O)cc1C	-72*
COC(=O)c1cnc(SCc2ccc(Cl)cc2)n1C	-70*
CC(=O)Nc1nccc(-c2cc(-c3ccccc3)no2)n1	-180*
COCCN=c1scc(-c2cccs2)n1/N=C(\C)c1ccco1	-153*
Cc1nc(-c2ccc(NC(=O)c3ccccc3Br)cc2)cs1	-161*
CSc1ccccc1-c1nnc(-c2ccc(Cl)c(Cl)c2)o1	-98*
Cc1ccc2c(c1)COc1c3ccc(C(=O)N4CCOCC4)cc3nn1-2	-113*
C=CCn1c(=O)/c(=C2/Sc3cc(OC)ccc3N2C)s/c1=C1\C(=O)N(CC)C(=S)N1C	-98*
COc1ccc(N=CC2=C(O)c3ccccc3C2=O)cc1	-80*
CC1c2cc3c(cc2CCN1C(=O)c1cccc(Cl)c1)OCCCO3 (stereo not drawn)	-65*
CC(/C=N/Nc1nnc(C)c(=O)[nH]1)=C\c1ccccc1	-97*
CCOC(=O)C1(Cc2ccccc2Cl)CCN(C(=O)CN2CCOC2=O)CC1	-145*
Cc1cccc(-n2ncc3c(NCc4cccnc4)ncnc32)c1	-142*
COc1ccc(/C=N\NC(=O)C2CCCC2)cc1Br	-95*
SMILES	aSyn 5UTR act
Cc1ccc2oc(-c3ccc(C)c(NC(=O)Cc4cccs4)c3)nc2c1	-142*
COC(=O)c1ccc(NC(=O)c2ccccc2SC)cc1	-67*
CCOc1cccc(OCCn2cnc3ccccc3c2=O)c1	-79*
CCO[C@@H]1OC(C(=O)NCc2nc3ccccc3[nH]2)=C[C@H](C2CC2)[C@H]1CCCO	-119*
CC(=O)c1ccc(NC(=O)Oc2ccccc2)cc1	-63*
O=C(NCCOc1ccccc1)C1CCCCC1	-89*
O=C(CSc1nc2ccc(Cl)cc2[nH]1)c1ccc2c(c1)OCO2	-67*
COc1cccc(COc2cc3ccccc3nc2C)c1	-96*
CCOC(=O)c1cnc2ccc(Cl)cc2c1N1CCN(C)CC1	-97*
CC(C)(C)CC(=O)Nc1nnc(-c2cccs2)s1	-213*
O=C(N=C1c2ccccc2CN1c1ccc(F)c(F)c1)c1cccnc1	-84*
O=C(Nc1cccc(-c2cn3c(n2)SCC3)c1)c1ccc2ccccc2n1	-141*
Cc1scc(C(=O)N/N=C/c2ccsc2)c1C	-162*
